Laboratory results reported in PubChem BioAssay AID1460 (National Center for Advancing Translational Sciences (NCATS), 2008).
About 5,800 (2.1%) of roughly 270,000 compounds were called active. Not shown: some 16% with an inconclusive outcome. Calls come from the whole dose curve; as a rule, active = well fitted inhibition curve with a large enough effect; inconclusive = small, poorly fitted or top-dose-only effect; inactive = flat fitted curve, though single readings scatter. Shown is part of a subset that was picked to be rich in actives. Entries that show only a call come without a potency. Some compounds were tested as several samples or in several runs, with calls that do not always agree.

target: Microtubule-associated protein tau (Homo sapiens) (UniProt P10636); test: qHTS for Inhibitors of Tau Fibril Formation, Thioflavin T Binding; conditions: recombinant tau K18 P301L (four-repeat tau fragment), heparin-induced fibrillization, ThT fluorescence; series mostly up to 57.4 µM; note: nearly all actives have a fitted effect of over 55% in size
Text: NIH Molecular Libraries Probe Production Network [MLPCN]
NIH Chemical Genomics Center [NCGC]
Assay Provider: Carlo Ballatore, University of Pennsylvania
The microtubule-associated protein tau is an abundant protein in the axons of neurons that stabilizes microtubules. With its ability to modulate microtubule dynamics, tau contributes directly or indirectly, to key structural and regulatory cellular functions. Particularly important is the influence tau exerts on axonal transport, which allows signaling molecules, trophic factors and other essential cellular constituents to travel along the axons. Under pathological conditions, tau becomes sequestered into insoluble aggregates called neurofibrillary tangles. This phenomenon is believed to have pathological consequences by promoting axonal transport deficits that ultimately lead to synaptic dysfunction and neuronal loss. To identify inhibitors of tau aggregation, a heparin-induced tau fibril formation assay was used that employed a recombinantly expressed fragment of tau, K18 (Q242-E372), bearing a P301L mutation (Gustke et al. 1994; Hong et al. 1998). This assay monitors tau fibrillization by Thioflavin T (ThT) fluorescence.
Gustke, N., B. Trinczek, et al. (1994). "Domains of tau protein and interactions with microtubules." Biochemistry 33(32): 9511-22.
Hong, M., V. Zhukareva, et al. (1998).
Li, W. and V. M. Lee (2006).
von Bergen, M., S. Barghorn, et al. (2001). "Mutations of tau protein in frontotemporal dementia promote aggregation of paired helical filaments by enhancing local beta-structure." J Biol Chem 276(51): 48165-74.
NCGC Assay Protocol Summary:
For screening, 2 uL/well human K18 P301L (15 uM unlabeled and 0.24 uM Alexa 594-labeled tau, final concentrations) in reagent buffer (100 mM sodium acetate pH 7) was dispensed into black solid 1536-well plates (Grenier) using a solenoid-based dispenser. Following transfer of 23 nL compound or DMSO vehicle by a pin tool, 2 uL/well heparin (20 uM final concentration) in reagent buffer was added and the plate centrifuged 15 s at 1000 RPM. Plates were incubated 6 hr at 37 C and then 1 uL/well ThT (30 uM final concentration) was added. After a 1 hr ambient incubation, the plates were read by an Envision (Perkin Elmer) to monitor ThT fluorescence (450/8 nm excitation and 510/23 nm emission).
Keywords: NIH Roadmap, MLPCN, MLI, MLSMR, NCGC, qHTS, tau, tauopathies, Alzheimer's disease, fibril, neurodegeneration, aggregation
Potency is the fitted concentration of half-maximal effect.

Chain of Microtubule-associated protein tau (Homo sapiens) (P10636 561-689 P618L limits assumed): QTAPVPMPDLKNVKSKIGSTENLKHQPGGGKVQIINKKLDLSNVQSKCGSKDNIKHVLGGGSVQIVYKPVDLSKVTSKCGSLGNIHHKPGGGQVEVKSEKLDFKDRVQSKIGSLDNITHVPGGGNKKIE

SMILES	Potency	activity, negative = inhibition
COC(=O)CC1Oc2ccccc2-n2cc(-c3ccccc3)nc21 (stereo not given)	inactive	
Cc1ccc(-c2cn3c(n2)sc2cc(C(=O)NCCCc4ccccc4)ccc23)cc1	inactive	
Cc1ccccc1CNC(=O)CSc1nnc(C)c2c(C)n(-c3ccccc3)nc12	inactive	
Cc1ccc(NS(=O)(=O)c2ccc(N/N=C/c3ccccc3OCC(=O)O)c([N+](=O)[O-])c2)c(C)c1	12.6 µM (active)	
CC(CC(=O)O)C(=O)c1ccc(Cl)c([N+](=O)[O-])c1 (stereo not given)	inactive	
COc1ccc(S(=O)(=O)c2cn(C)c3cc(N4CCCCC4)c(F)cc3c2=O)cc1	inactive	
Cc1cccc(Oc2c([N+](=O)[O-])c(=O)n(C)c3ccccc23)c1	14.1 µM (active)	
Cc1cc(Oc2ccccc2)nc(N2CCOCC2)n1	inactive	
c1ccc(-c2oc3ncnc(N4CCOCC4)c3c2-c2ccccc2)cc1	inactive	
CCC(CC)C(=O)N1CCc2cc(OC)c(OC)cc2C1COc1ccc(F)cc1 (stereo not given)	inactive	
CCOc1ccccc1C(=O)Nc1ccc(S(=O)(=O)N2CCCCC2c2cccnc2)cc1 (stereo not given)	inactive	
O=C(Oc1ccccc1C(=S)N1CCCCC1)c1cc([N+](=O)[O-])cc([N+](=O)[O-])c1	25.1 µM (active)	
O=C(CSc1nc2c(c(=O)[nH]1)CN(Cc1ccc3c(c1)OCO3)CC2)Nc1cc(F)ccc1F	inactive	
CN(Cc1ccccc1)S(=O)(=O)c1ccc(F)c(C(=O)Nc2cccc(Cl)c2Cl)c1	inactive	
COC(=O)c1cc2occc2n1Cc1nc(-c2ccc(C)cc2)oc1C	inactive	
Cc1cc(C)c(/C=C2\C(=O)Nc3ccccc32)[nH]1	3.16 µM (active)	
COc1ccc(NC(=O)CSc2nc3ccccc3n2CC(=O)N2CCCCC2C)cc1 (stereo not given)	inactive	
O=C1/C(=C\c2cccnc2)CN(Cc2ccccc2)C/C1=C\c1cccnc1	14.1 µM (active)	
COc1ccccc1N1CCN(C2C(=O)c3ccccc3N2C(C)=O)CC1 (stereo not given)	inactive	
Cc1ccc(Nc2nnc(SCc3ccccc3)s2)cc1	inactive	
COc1ccc(Cn2c(=O)cc(C)[nH]c2=S)cc1	inactive	
O=[N+]([O-])c1cc(-c2nc(-c3ccccc3)no2)ccc1NCc1ccco1	inactive	
CCCOc1cccc(C(=O)Nc2cccc(NC(=O)c3ccc(C(C)(C)C)cc3)c2)c1	inactive	
Cc1cccc(-n2ccnc2SCC(=O)Nc2cccc3ccccc23)c1C	inactive	
O=C(Nc1cccc([N+](=O)[O-])c1)Nc1ccc(Cl)cn1	inactive	

SMILES	Potency	activity, negative = inhibition
C#CCOc1ccc(C2CC(=O)Nc3c2c(C)nn3-c2nc(C)cc(C)n2)cc1 (stereo not given)	inactive	
CCOc1ccccc1C(=O)NCC(c1ccc(N(C)C)cc1)N1CCCC1 (stereo not given)	inactive	
O=C(CSc1nnc(Nc2ccccc2)s1)Nc1cccnc1Cl	inactive	
O=C(N/N=C/c1ccc2c(c1)OCO2)C(=O)N1CCCC1	inactive	
Cc1ccc(N=C2NC(=O)/C(=C/C=C/c3ccco3)S2)cc1C	4.47 µM (active)	
Cc1ccc(-n2ncc3c(N4CCC(C(N)=O)CC4)ncnc32)cc1	inactive	
CCc1ccc2ncc3c(-c4ccc(C)cc4)nn(CC(=O)NCc4ccccc4)c3c2c1	inactive	
CCCNC(=O)c1ccc(Cn2c(SCC(N)=O)nc3ccccc3c2=O)cc1	inactive	
COc1ccc(NC(=O)CSc2nccn2Cc2ccc3c(c2)OCO3)cc1	inactive	
CC(=O)N/N=C/c1cc2c(cc1[N+](=O)[O-])OCO2	inactive	
CN1CCN(c2ccc(S(=O)(=O)Nc3ccccc3)cc2[N+](=O)[O-])CC1	inactive	
Cc1cccc(N2CCN(S(=O)(=O)c3ccc4[nH]c5c(c4c3)CCCCC5)CC2)c1C	inactive	
Cc1nc2ccccc2nc(=O)c1NNc1ccc([N+](=O)[O-])cc1	11.2 µM (active)	
Cc1ccc(C(=O)CC2(O)C(=O)N(CCc3ccccc3)c3ccc(Br)cc32)cc1 (stereo not given)	inactive	
Cc1[nH][nH]c(=O)c1C(c1ccc(-c2ccc(Cl)cc2)o1)c1c(C)[nH][nH]c1=O	7.08 µM (active)	
Cc1ccc(-c2nn3c(=O)cc(CN4CCN(S(=O)(=O)c5ccc(Cl)cc5)CC4)nc3s2)cc1	inactive	
O=C(Nc1cccc2ncccc12)c1ccc(-c2ccc(Cl)cc2Cl)o1	inactive	
CCc1cccc(NC(=O)c2cnc(N3CCOCC3)c3ccccc23)c1	inactive	
Cc1ccccc1OCCSc1nc2ccc(NC(=O)c3ccco3)cc2s1	inactive	
Cc1ccc(Cl)cc1N(C)C(=O)C1CCCN(c2ncnc3onc(-c4ccc(F)cc4)c23)C1 (stereo not given)	inactive	
Cc1ccc2[nH]c3c(=O)n(CC(=O)NC(C)C)ncc3c2c1	inactive	
Cc1ccc(C)c(N2C(=O)N(Cc3c(F)cccc3Cl)c3ccccc3S2(=O)=O)c1	inactive	
CCCCC1=CC2=CC(=O)C(C)(OC(=O)CC)C(=O)C2=CN1CCCOC(C)C (stereo not given)		0.166% [at 11.5 µM] (inactive)
CC(=O)Oc1cccc(N2C(=O)C3CC=C(Cl)CC3C2=O)c1 (stereo not given)	inactive	
CSc1nc(-c2ccc(F)cc2)nc2c1Cc1c(CO)cnc(C)c1O2	inactive	

SMILES	Potency	activity, negative = inhibition
Cc1cc(/C=N/Nc2ccc([N+](=O)[O-])cn2)c(C)n1-c1cccc(C(=O)O)c1	2.82 µM (active)	
CCc1cnc2c(c1SCC(=O)N1CCC(C)CC1)c(=O)n(C)c(=O)n2C	inactive	
CC1CN(C(=O)N2CCC(C(=O)NCc3ccco3)CC2)c2cc(Cl)ccc2O1 (stereo not given)	31.6 µM (active)	
CCc1nnc(NC(=O)c2cccc(S(=O)(=O)N(C)c3ccc(OC)cc3)c2)s1	inactive	
COc1cccc(NC(=O)N(Cc2cn(C)c3ccccc23)C2CCCCCC2)c1	inactive	
O=C(Nc1cccc2ncccc12)C(Cl)(Cl)Cl	inactive	
Cc1cc(C)cc(NC(=O)Cn2nc(N3CCN(c4ccccc4)CC3)ccc2=O)c1	inactive	
Cc1oc2c(c1C(=O)N1CCOCC1)C(=O)c1ccccc1C2=O	inactive	
Cc1ccc(Cn2c(=O)n(-c3ccc(C)cc3)c(=O)c3c2c2cc(C)ccc2n3C)cc1	inactive	
CCCCN(CC)CCCNC(=O)c1nn(C)c2c1CSc1ccccc1-2	inactive	
Cc1c(-c2cccc(NC(=O)C(C)(C)C)c2)nc2ncccn12	inactive	
COc1ccc(OCc2ccc(-c3nc(C#N)c(N4CCN(c5ccccc5)CC4)o3)o2)cc1	inactive	
CCOc1ccc(NC(=O)C(=O)NCCc2csc3nc(-c4ccccc4F)nn23)cc1	inactive	
COc1ccc2c(Sc3ccc(C)cc3)c(C(=O)NC(C)c3ccccc3)[nH]c2c1 (stereo not given)	inactive	
Cc1ccc(Cl)cc1N1CCN(S(=O)(=O)c2cc3[nH]c(=O)c(=O)[nH]c3cc2C)CC1	inactive	
CCOC(=O)Nc1ccccc1N1C(=O)c2ccccc2C1=O	inactive	
Fc1ccc(/C=N/Nc2nc(-c3cccnc3)nc3ccccc23)cc1	inactive	
CC1(OC(=O)CCc2ccccc2)C(=O)C=C2C=C(c3ccc(C#N)cc3)N(CCc3ccccn3)C=C2C1=O (stereo not given)	28.2 µM (active)	5.29% [at 11.5 µM] (inactive)
CCOC(=O)c1sc(=S)n(-c2cccc(OC)c2)c1N	inactive	
COc1cccc(CNC(=O)C(=O)NCC(c2cccs2)S(=O)(=O)c2ccccc2)c1 (stereo not given)	inactive	
CCc1ccc(NC(=O)CCCc2nnc3n(CCCOC)c(=O)c4sccc4n23)cc1	inactive	
CCOC(=O)Cn1c(=O)n(-c2ccccc2OC)c2nc(-c3cccc(F)c3)nc(C(N)=O)c21	inactive	
COC(=O)C1=C(C)NC2=C(C(=O)c3ccccc32)C1c1ccc(-c2ccc(C(=O)O)cc2)o1 (stereo not given)	8.91 µM (active)	
O=C(CCN1C(=O)c2ccccc2C1=O)Nc1cccc(F)c1	inactive	
COc1cccc(Cn2c(CNS(=O)(=O)c3ccc(Cl)s3)nc3cccnc32)c1	inactive	

SMILES	Potency	activity, negative = inhibition
Cc1ccc(Nc2c(-c3ccc(N(C)C)cc3)nc3nc[nH]n23)cc1	14.1 µM (active)	
Cc1cccc(C(=O)N2CCc3cc(CNC(=O)Cc4ccc(F)cc4)ccc32)c1	inactive	
O=C(Nc1cc(S(=O)(=O)N2CCOCC2)ccc1Cl)c1cc(=O)c2ccccc2o1	inactive	
C/C(=N\Nc1cccc(C(=O)O)c1)c1ccc2c(c1)Nc1ccccc1S2	5.01 µM (active)	
CCCCCCC(=O)Nc1nc(C)c(-c2csc(Nc3cccc(OC)c3)n2)s1	7.94 µM (active)	
Cc1nc2ccccc2cc1O	inactive	
COc1ccc(Cl)cc1C(=O)Nc1ccc(N(C)C(C)=O)cc1	inactive	
CCCCN=C1C([N+](=O)[O-])=CC=C2C1=NC1(CCCCC1)N2O	8.91 µM (active)	
CCN(CC)c1ccc(/C=N/Nc2nc(C)cc(C)n2)c(O)c1	inactive	
CCOc1ccc(NCCC(=O)c2ccc3c(c2)OCO3)cc1	15.8 µM (active)	
COc1ccc(C(=O)NN2C(=O)C3C(c4ccccc4)C=CC(c4ccccc4)C3C2=O)cc1 (stereo not given)	inactive	
CCC1=Nc2cc(C(=O)NCCCOC(C)C)ccc2Sc2ccc(C)cc21	inactive	
CCOc1ccc(C(=O)N2CCN(CCc3ccccn3)CC2)cc1	inactive	
c1ccc(Nc2n[nH]nc2-c2ccccc2)cc1	inactive	
COc1ccccc1CNc1ccc(-c2nc(-c3ccccc3C)no2)cc1[N+](=O)[O-]	inactive	
COc1ccc(/C=C/C(=O)c2ccc(OC)cc2O)cc1	5.01 µM (active)	
CCOC(=O)/C(=N\Nc1ccccc1[N+](=O)[O-])c1csc(Nc2ccccc2)n1	5.01 µM (active)	
Cn1c(=O)n(Cc2c(F)cccc2Cl)c(=O)c2c1nc1n2CCN1c1ccc(F)cc1	inactive	
COc1ccccc1-c1nc(SC)n[nH]1	inactive	
Cc1ccc2c(c1)N(C(=O)CCC(=O)NCc1ccccc1F)CC(C)O2 (stereo not given)	inactive	
Oc1ccc(CNc2ccccc2O)cc1	14.1 µM (active)	
CCOc1ccc(NC(=O)c2c(NC(=O)Cc3ccccc3)sc3c2CCCCC3)cc1	22.4 µM (active)	
COc1cc(C(=S)NCc2ccccc2)cc(Br)c1O	35.5 µM (active)	
CC(C)CCNC(=O)CSc1nc2ccccc2nc1Cc1ccc(Cl)cc1	inactive	
